TAR Tat displ: TAR RNA-Tat peptide displacers, HIV-1, primary screen, biochemical, FRET, FAM/TAMRA-labeled Tat; HIV-1 TAR RNA, Tat peptide displacement FRET; active compounds read high; z-score (no concentration beside the values); 100,000 tested, 0.6% active; AID 1259389, 2018; active means z-score of 3 or more in at least 2 runs
CDC25B-CDK2 inh: primary biochemical HTRF screen for blockers of M-phase inducer phosphatase 2 binding to CDK2/cyclin A | P30305+P24941 | HTRF CDC25B-CDK2/CyclinA binding, anti-His/anti-Flag; active compounds read high | z-score (concentration not given with the values) | 94,000 tested, 0.72% active | AID 1259370, 2018; in the data active means z-score above about 3.2
The depositor's hits bear a star; · = no result given. This is a sample that favours compounds with a hit; in the whole collection about 0.86% have one here.

SMILES | TAR Tat displ | CDC25B-CDK2 inh
COc1cc(C2OC(c3cc(C4CC4)nc4ccccc34)=NN2C(C)=O)ccc1OC(C)=O (stereo not given) | 0.93 | ·
CC(NC(=O)CCS(=O)(=O)c1cc2c(cc1Cl)NC(=O)CO2)c1ccc2c(c1)OCCO2 (stereo not given) | 0.68 | ·
Cc1cc2c3c([nH]c2cc1S(=O)(=O)NCc1cccs1)CCCC3=O | -0.02 | ·
CC(C)NCC(O)COc1ccc(COCCOC(C)C)cc1 (stereo not given) | -0.4 | 5.24*
O=C(Cn1nc(-c2ccc3c(c2)OCCO3)ccc1=O)Nc1ccc(F)c(F)c1 | 0.02 | -0.92
COC(=O)c1cc2sccc2n1CC(=O)c1ccccc1 | 0.2 | 9.18*
Cc1cc2nc(CSc3nnc(NC(=O)COc4ccccc4)s3)cc(=O)n2o1 | 1.81 | ·
O=C1CC(c2ccc(-c3ccccc3)cc2)c2cc3c(cc2N1)OCCO3 (stereo not given) | 1.24 | 0.36
COc1ccc(N2CSC3=C(C#N)C(c4c(OC)ccc5ccccc45)CC(=O)N3C2)c(OC)c1 (stereo not given) | 1.61 | 3.75*
Nc1nc(NCC(=O)O)nc(N2CCCC2)c1[N+](=O)[O-] | 0.92 | ·
Cc1ccc2ncnc(Nc3ccc(C)c(C)c3)c2c1 | · | -1.84
Cc1ccc2c(c1)-c1cc(C)nn1C(c1cccc(O)c1O)N2 (stereo not given) | 18.8* | 1.81
COc1ccc(N2CSC3=C(C#N)C(c4cc(Br)ccc4OC)CC(=O)N3C2)cc1 (stereo not given) | -0.71 | 5.38*
CCC(CC)C(=O)Nc1nnc(S(=O)(=O)N(C)Cc2ccco2)s1 | 1.48 | -1.29
COc1ccc2c(c1)oc(=O)c1ccccc12 | 0.03 | -1.69
Cc1ccc(-c2csc(Nc3ccccn3)n2)cc1 | 0.8 | -0.98
C=CCSc1nc(=O)c2c(n1C)NC(=O)CC2c1ccc(C)cc1C (stereo not given) | 0.89 | -0.9
CCc1ccc(/C(C#N)=C/c2ccc(OC)cc2)cc1 | · | 0.81
COc1ccc(Cl)cc1S(=O)(=O)N1CCCC(C(=O)O)C1 (stereo not given) | 1.3 | -1.78
O=C1CCS(=O)(=O)c2ccccc2N1Cc1cccc(F)c1 | 0.03 | -1.61
CCC12CN3CC(CC)(CN(C1)C3c1cccc(OC)c1O)C2O (stereo not given) | 0.4 | 0.01
COc1ccc2c(=O)c(-c3cc4c(cc3OC)OCO4)coc2c1 | 20* | ·
CCN(CC)c1ccc(NS(=O)(=O)c2cc3[nH]c(=O)c(=O)[nH]c3cc2C)c(C)c1 | 13.7* | ·
O=S(=O)(O)c1ccc2[nH]c(=S)sc2c1 | · | -0.66
Cc1cc(Nc2ccc3c(c2)OCO3)n2nc(-c3ccco3)nc2n1 | 18.2* | ·

High-throughput results (PubChem BioAssay)
